From PubChem BioAssay (Tox21) come the findings set out here.

Results filed as inconclusive are left out. A call without a number means that no potency is given here. Calls of active or inactive are those of the source. Unless noted, calls come from the whole dose curve.

A short description of the first assay: qHTS assay for small molecule agonists of the antioxidant response element (ARE) signaling pathway (AID 743202; active = well fitted activation curve with a large enough effect in the signal ratio in the repeat runs, not every such curve was filed as active; the % refers to the signal ratio; note: potency is the fitted concentration of half-maximal effect). To be noted: HepG2 ARE-bla reporter, beta-lactamase FRET, 16 h; series mostly up to 73.3 µM. In a few lines: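 Agonist mode reporter screen: HepG2 cells with ARE-controlled beta-lactamase are incubated with test compounds for 16 h at 37 C, and beta-lactamase activity is measured as fluorescence of cleaved B/G FRET substrate.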
A general note: In qHTS, concentration-response curves come from the screen itself.
With `CCOC(=O)NC(O)C(Cl)(Cl)Cl` (configuration not stated), the Potency result was “inactive”.

As to `O=C(O)C(F)(F)C(F)(F)C(F)(F)C(F)(F)C(F)(F)C(F)(F)C(F)(F)C(F)(F)F`, the Potency is 6.86 µM (active).

With `Nc1ccccc1C(=O)OCC(O)CO` (configuration not stated), the Potency entry was “inactive”.

With `O=S(=O)(Cl)Cl`, the Potency result is “inactive”.

Regarding `C#CC(O)(C=CCl)CC` (configuration not stated), the Potency entry is “inactive”.

For the molecule `COC(=O)Cc1ccccc1`, the Potency entry was “inactive”.

With `COc1cc(CC#N)cc(OC)c1OC`, the Potency entry was “inactive”.

For the molecule `C=CC(=O)OCC`, the Potency result was “inactive”.

Take `CC(Oc1cccc(Cl)c1)C(=O)O` (configuration not stated): the Potency entry was “inactive”.

Consider `CCC(C)(C)O`, for which the Potency result is “inactive”.

Take `CC1(C)CC(=O)CC(C)(C)N1[O]`: the Potency entry is “inactive”.

Turning to `CCC(=O)O[C@@H]1C=C2CCC3C(CCC4(C)C3CC[C@@H]4OC(=O)CC)C2CC1` (some centres not stated), the Potency entry was “inactive”.

With `CC(Cl)C(=O)O` (configuration not stated), the Potency entry is “inactive”.

For the molecule `CC(=O)NNc1ccccc1`, the Potency entry is “inactive”.

As for `C[N+]1(CCF)[C@@H]2CC[C@H]1CC(OC(=O)C(O)(c1ccccc1)c1ccccc1)C2` (some centres not stated), the Potency entry was “inactive”.

As to `CC(C)C1(C)N=C(c2ncccc2C(=O)O)NC1=O` (configuration not stated), the Potency result is “inactive”.

Regarding `CCOC(=O)c1cncn1C(C)c1ccccc1` (configuration not stated), the Potency result was “inactive”.

For `NC(=S)c1c(Cl)cccc1Cl`, the Potency entry is “inactive”.

In the case of `O=S(=O)(c1ccccc1)c1ccccc1`, the Potency entry is “inactive”.

With `CC(C)(C)NCC(O)c1cc(Cl)c(N)c(C(F)(F)F)c1` (configuration not stated), the Potency result is “inactive”.

As for `CCOc1cccc(C2(N3CCN(c4ccccc4)CC3)CCC(C)CC2)c1` (configuration not stated), the Potency result is “inactive”.

For `C=CC(C)(CCC=C(C)C)OC(=O)c1ccccc1N` (configuration not stated), the Potency entry was “inactive”.

Take `O=C(O)c1ccc(=O)[nH]c1`: the Potency entry is “inactive”.

As to `CCCCCCCCCCCCCCCl`, the Potency result is “inactive”.

On to `CN1C(=O)CN=C(c2ccccc2)c2cc([N+](=O)[O-])ccc21`, for which the Potency entry is “inactive”.

As to `CCOC(C(=O)OCCN(C)C)(c1ccccc1)c1ccccc1`, the Potency result was “inactive”.

Regarding `O=C(NC(=O)c1cc(F)c(F)cc1Cl)Nc1cc(F)ccc1N1CCC(C(=O)O)CC1`, the Potency entry is “inactive”.

A further assay can be described thus: qHTS assay for small molecule agonists of the antioxidant response element (ARE) signaling pathway - cell viability counter screen (AID 743203). Note: nearly all actives have a fitted effect of over 55% in size. Note: potency is the fitted concentration of half-maximal effect. To be noted: ARE-bla HepG2 viability, CellTiter-Glo luminescence, 16 h; series mostly up to 73.3 µM. In a few lines:
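Cells (ARE-bla HepG2, 2,000/well) receive DMSO-dissolved compounds after a 5 hrs rest. Plates incubate 16 hrs at 37C/5% CO2. CellTiter-Glo luminescence is then recorded after 30 min at room temperature.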
In the case of `CCOC(=O)NC(O)C(Cl)(Cl)Cl` (configuration not stated), the Potency entry is “inactive”.

Consider `O=C(O)C(F)(F)C(F)(F)C(F)(F)C(F)(F)C(F)(F)C(F)(F)C(F)(F)C(F)(F)F`, for which the Potency is 61.1 µM (active).

Regarding `CC(Cc1ccccc1)NCc1ccccc1Cl` (configuration not stated), the Potency result was “inactive”.

`Nc1ccccc1C(=O)OCC(O)CO` (configuration not stated): the Potency entry was “inactive”.

For `O=S(=O)(Cl)Cl`, the Potency entry was “inactive”.

In the case of `O=C(N/N=C/c1ccc([N+](=O)[O-])o1)c1cc([N+](=O)[O-])cc([N+](=O)[O-])c1O`, the Potency entry was “inactive”.

As for `C#CC(O)(C=CCl)CC` (configuration not stated), the Potency result is “inactive”.

Turning to `COC(=O)Cc1ccccc1`, the Potency result was “inactive”.

With `COc1cc(CC#N)cc(OC)c1OC`, the Potency entry is “inactive”.

As to `C=CC(=O)OCC`, the Potency entry is “inactive”.

`CC(Oc1cc(Cl)c(Cl)cc1Cl)C(=O)O` (configuration not stated): the Potency entry was “inactive”.

As to `CC(Oc1cccc(Cl)c1)C(=O)O` (configuration not stated), the Potency result was “inactive”.

In the case of `CCOP(=O)(SC(C)CC)N1CCSC1=O` (configuration not stated), the Potency result is “inactive”.

Take `CCC(C)(C)O`: the Potency result is “inactive”.

With `CC1(C)CC(=O)CC(C)(C)N1[O]`, the Potency result is “inactive”.

As to `CCC(=O)O[C@@H]1C=C2CCC3C(CCC4(C)C3CC[C@@H]4OC(=O)CC)C2CC1` (some centres not stated), the Potency entry was “inactive”.

Consider `CC(Cl)C(=O)O` (configuration not stated), for which the Potency result was “inactive”.

Turning to `C=CCN1C[C@H](C)N([C@H](c2ccc(C(=O)N(CC)CC)cc2)c2cccc(OC)c2)C[C@H]1C`, the Potency entry is “inactive”.

On to `CC(=O)NNc1ccccc1`, for which the Potency entry is “inactive”.

Turning to `C[N+]1(CCF)[C@@H]2CC[C@H]1CC(OC(=O)C(O)(c1ccccc1)c1ccccc1)C2` (some centres not stated), the Potency result is “inactive”.

Consider `CC(C)C1(C)N=C(c2ncccc2C(=O)O)NC1=O` (configuration not stated), for which the Potency entry was “inactive”.

As to `CCOC(=O)c1cncn1C(C)c1ccccc1` (configuration not stated), the Potency entry was “inactive”.

Consider `NC(=S)c1c(Cl)cccc1Cl`, for which the Potency entry was “inactive”.

Consider `O=S(=O)(c1ccccc1)c1ccccc1`, for which the Potency result is “inactive”.

Turning to `CC(C)(C)NCC(O)c1cc(Cl)c(N)c(C(F)(F)F)c1` (configuration not stated), the Potency result is “inactive”.

In the case of `CCOc1cccc(C2(N3CCN(c4ccccc4)CC3)CCC(C)CC2)c1` (configuration not stated), the Potency result was “inactive”.

Consider `C[C@H](N)[C@H](O)c1ccc(O)c(O)c1`, for which the Potency entry is “inactive”.

Take `N#CC(C#N)=Cc1ccc(O)c(O)c1`: the Potency result is “inactive”.

Take `C=CC(C)(CCC=C(C)C)OC(=O)c1ccccc1N` (configuration not stated): the Potency result is “inactive”.

For `O=C(O)c1ccc(=O)[nH]c1`, the Potency entry is “inactive”.

As for `CCCCCCCCCCCCCCCl`, the Potency result was “inactive”.

On to `CN1C(=O)CN=C(c2ccccc2)c2cc([N+](=O)[O-])ccc21`, for which the Potency entry is “inactive”.

Regarding `CCOC(C(=O)OCCN(C)C)(c1ccccc1)c1ccccc1`, the Potency result is “inactive”.

As to `CC(CC(C(N)=O)(c1ccccc1)c1ccccc1)N(C)C` (configuration not stated), the Potency result was “inactive”.

In the case of `NCCc1cc(O)c(O)cc1O`, the Potency entry is “inactive”.

As to `CCCN(CCC)C(=O)Cc1c(-c2ccc(Cl)cc2)nc2ccc(Cl)cn12`, the Potency result is “inactive”.

In the case of `O=C(NC(=O)c1cc(F)c(F)cc1Cl)Nc1cc(F)ccc1N1CCC(C(=O)O)CC1`, the Potency result was “inactive”.

For `Cc1nc(N(C)C)nc(OC(=O)N(C)C)c1C`, the Potency entry is “inactive”.

`C[C@H]1[C@@H]2Cc3ccc(O)cc3[C@@]1(C)CCN2C`: the Potency result was “inactive”.

The nature of the next assay: qHTS assay for small molecule activators of the heat shock response signaling pathway - cell viability counter screen (AID 743209; active = well fitted cell-killing curve with a large enough effect in the repeat runs; note: nearly all actives have a fitted effect of over 50% in size). The note with it: HSE-bla HeLa viability, CellTiter-Glo luminescence, 5 h; series mostly up to 62.6 µM. In a few lines: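 Quantitative HTS format, Tox21 10K library. HeLa cells carrying an HSE-driven beta-lactamase reporter were treated 5 h at 37 C, then assessed for viability by CellTiter-Glo luminescence.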
As to `O=C(O)C(F)(F)C(F)(F)C(F)(F)C(F)(F)C(F)(F)C(F)(F)C(F)(F)C(F)(F)F`, the Potency entry is “inactive”.

Consider `Nc1ccccc1C(=O)OCC(O)CO` (configuration not stated), for which the Potency entry was “inactive”.

As to `O=S(=O)(Cl)Cl`, the Potency result was “inactive”.

As for `C#CC(O)(C=CCl)CC` (configuration not stated), the Potency result was “inactive”.

For the molecule `COC(=O)Cc1ccccc1`, the Potency result is “inactive”.

Consider `COc1cc(CC#N)cc(OC)c1OC`, for which the Potency result was “inactive”.

For the molecule `C=CC(=O)OCC`, the Potency entry was “inactive”.

On to `CC(Oc1cccc(Cl)c1)C(=O)O` (configuration not stated), for which the Potency entry is “inactive”.

`CCC(C)(C)O`: the Potency entry was “inactive”.

Turning to `CC1(C)CC(=O)CC(C)(C)N1[O]`, the Potency result was “inactive”.

Consider `CCC(=O)O[C@@H]1C=C2CCC3C(CCC4(C)C3CC[C@@H]4OC(=O)CC)C2CC1` (some centres not stated), for which the Potency result was “inactive”.

Take `CC(Cl)C(=O)O` (configuration not stated): the Potency result was “inactive”.

`C=CCN1C[C@H](C)N([C@H](c2ccc(C(=O)N(CC)CC)cc2)c2cccc(OC)c2)C[C@H]1C`: the Potency result is “inactive”.

Regarding `C[N+]1(CCF)[C@@H]2CC[C@H]1CC(OC(=O)C(O)(c1ccccc1)c1ccccc1)C2` (some centres not stated), the Potency result was “inactive”.

With `CC(C)C1(C)N=C(c2ncccc2C(=O)O)NC1=O` (configuration not stated), the Potency entry is “inactive”.

For the molecule `CCOC(=O)c1cncn1C(C)c1ccccc1` (configuration not stated), the Potency result is “inactive”.

As for `NC(=S)c1c(Cl)cccc1Cl`, the Potency result was “inactive”.

Regarding `O=S(=O)(c1ccccc1)c1ccccc1`, the Potency entry is “inactive”.

As for `CC(C)(C)NCC(O)c1cc(Cl)c(N)c(C(F)(F)F)c1` (configuration not stated), the Potency entry was “inactive”.

Regarding `C[C@H](N)[C@H](O)c1ccc(O)c(O)c1`, the Potency entry was “inactive”.

As for `N#CC(C#N)=Cc1ccc(O)c(O)c1`, the Potency result is “inactive”.

On to `C=CC(C)(CCC=C(C)C)OC(=O)c1ccccc1N` (configuration not stated), for which the Potency entry is “inactive”.

In the case of `O=C(O)c1ccc(=O)[nH]c1`, the Potency result was “inactive”.

For `CCCCCCCCCCCCCCCl`, the Potency entry is “inactive”.

With `CCOC(C(=O)OCCN(C)C)(c1ccccc1)c1ccccc1`, the Potency entry was “inactive”.

As for `CC(CC(C(N)=O)(c1ccccc1)c1ccccc1)N(C)C` (configuration not stated), the Potency result is “inactive”.

Turning to `NCCc1cc(O)c(O)cc1O`, the Potency result was “inactive”.

As for `CCCN(CCC)C(=O)Cc1c(-c2ccc(Cl)cc2)nc2ccc(Cl)cn12`, the Potency entry is “inactive”.

As to `O=C(NC(=O)c1cc(F)c(F)cc1Cl)Nc1cc(F)ccc1N1CCC(C(=O)O)CC1`, the Potency result was “inactive”.

As for `Cc1nc(N(C)C)nc(OC(=O)N(C)C)c1C`, the Potency result is “inactive”.

For the molecule `C[C@H]1[C@@H]2Cc3ccc(O)cc3[C@@]1(C)CCN2C`, the Potency entry is “inactive”.
